GLP1R ag – qHTS of GLP-1 Receptor Agonists; HEK293 GLP-1R CRE-luciferase, luminescence, 4-6 h; cells express a hypersensitive GLP-1R form; Potency, µM (series often up to 45.6 µM), usual class: activators; actives 0.007% (n = 380,000); AID 624172, 2012
Target sequence (P43220 whole entry, looked up): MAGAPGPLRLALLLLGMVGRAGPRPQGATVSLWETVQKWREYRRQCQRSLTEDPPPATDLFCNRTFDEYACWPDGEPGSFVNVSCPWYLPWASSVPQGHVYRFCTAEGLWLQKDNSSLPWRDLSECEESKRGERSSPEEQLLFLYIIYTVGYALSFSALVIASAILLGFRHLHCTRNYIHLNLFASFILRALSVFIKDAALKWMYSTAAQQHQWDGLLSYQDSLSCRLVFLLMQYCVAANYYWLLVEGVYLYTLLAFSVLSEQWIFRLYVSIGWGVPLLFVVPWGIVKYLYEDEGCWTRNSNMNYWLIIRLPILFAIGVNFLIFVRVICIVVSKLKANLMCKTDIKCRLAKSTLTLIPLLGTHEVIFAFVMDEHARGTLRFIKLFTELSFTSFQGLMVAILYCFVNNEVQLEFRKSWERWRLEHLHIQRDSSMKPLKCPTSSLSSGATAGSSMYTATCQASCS
GLP1R inv ag – qHTS of GLP-1 Receptor Inverse Agonists (Inhibition Mode) | AID 624417, 2012 | HEK293 GLP-1R CRE-luciferase, luminescence, 24 h; GLP-1R form is constitutively active | Potency, µM (titrated, usually from 38.3 µM), hits mostly inhibitors | Glucagon-like peptide 1 receptor (Homo sapiens), P43220 | actives 1.6% (n = 410,000); note: nearly all actives have a fitted effect of over 55% in size
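HEK293 cells stably co-expressing constitutively active GLP-1R and a cAMP-responsive luciferase reporter were seeded in DMEM with 10% Nu serum, given compounds after 12 h, and incubated 24 h at 37 deg C. Luminescence was then read.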
GLP1R cytotox – qHTS of GLP-1 Receptor Inverse Agonists: Cytotox Screen. HEK293 cAMP-luciferase reporter cells, luminescence, 24 h. actives 0.13% (n = 410,000). Potency, µM (doses to about 38.3 µM), hits mostly inhibitors;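 note: loss of luciferase light is scored as toxicity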
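Compound-treated cells are incubated 24 hr at 37 deg C under 5% CO2 after a 12 hour attachment period, then luciferase detection reagent is added and luminescence is measured following 12 min at room temperature; lowered signal indicates toxicity.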
Of the large screens only hits and unclear results are named; the others gave an inactive call. An excerpt weighted towards active compounds, which were near 1.7% of everything screened. Calls come from the whole dose curve; as a rule, active = well fitted curve in the direction sought with a large enough effect; inconclusive = small, poorly fitted or top-dose-only effect, or another doubt; inactive = no such curve, though single readings can be large; an effect the other way counts as inactive or inconclusive.

CCOc1ccc(NC(=O)Nc2cccnc2)cc1	GLP1R cytotox inconclusive
CCOCCOC(=O)c1ccc2c(c1)N(Cc1ccccc1C#N)C(=O)c1ccccc1S2(=O)=O	none (no result: GLP1R ag)
CCc1ccc(NC(=O)c2ccc(F)c(S(=O)(=O)NCCc3ccc(OC)c(OC)c3)c2)cc1	GLP1R inv ag 10µM (no result: GLP1R ag)
Fc1cccc(Cc2noc(CN3CCSCC3)n2)c1	none
Cc1ccc(S(=O)(=O)Nc2ccccc2N2CCCCC2)cc1	GLP1R inv ag 2.82µM
O=C(Nc1ccc(S(=O)(=O)N2CCOCC2)cc1)c1cc(-c2cc(Cl)ccc2O)n[nH]1	GLP1R inv ag 3.5µM, GLP1R cytotox inconclusive
Cc1ccc(N2C(=O)C(CN(C)C)C2c2ccccc2)cc1 (stereo not given)	GLP1R inv ag 11µM
N=c1c2c(n(Cc3cccc(Cl)c3)c3c1CCC3)CCCC2	GLP1R cytotox 5µM
COc1ccccc1OCC(=O)N/N=C1\CCCCc2ccccc21	GLP1R inv ag 10µM
CCOC(=O)C1CCCCN1Cc1cccc(OCc2ccccc2)c1 (stereo not given)	GLP1R inv ag 10µM
CC(C)(CC(=O)NCc1ccc(Cl)cc1Cl)CC1=NS(=O)(=O)c2ccccc2N1	GLP1R inv ag 8.9µM, GLP1R cytotox inconclusive
O=C(NCCc1ccccc1)c1ccc2c(c1)N(Cc1ccccc1Cl)C(=O)c1ccccc1S2	GLP1R inv ag inconclusive (no result: GLP1R ag)
COc1ccc(NC(=O)CSc2nnnn2-c2ccccc2F)cc1	none
Cc1ncsc1CCSc1n[nH]c(=O)n1-c1ccccc1	none
Cc1ccc(C)c(NC(=O)CCc2nnc3ccc(NCc4ccco4)nn23)c1	none
CC(C)NC(=S)N1CCC(Cc2ccccc2)CC1	GLP1R inv ag inconclusive
O=C1OC2(c3ccccc31)c1cc(I)c(O)c(I)c1Oc1c2cc(I)c(O)c1I	none (no result: GLP1R inv ag, GLP1R cytotox)
CCCCN(C(=O)CSCC(=O)Nc1ccc(OC)cc1)c1c(N)n(CC(C)C)c(=O)[nH]c1=O	none
CCOc1ccc(C(=O)NC(=S)Nc2ccccc2N2CCCCC2)cc1[N+](=O)[O-]	GLP1R inv ag inconclusive, GLP1R cytotox inconclusive
Cc1ccc(S(=O)(=O)N2CCCC(C(=O)NCCc3ccc(Cl)cc3)C2)cc1 (stereo not given)	GLP1R inv ag inconclusive
CC(C)(C)C1(O)CC(C(F)(F)F)=NN1C(=O)Cc1ccc([N+](=O)[O-])cc1 (stereo not given)	GLP1R inv ag 10µM
Cc1ccc(Nc2c(-c3ccc(C)cc3)nc3c(C)cccn23)cc1	GLP1R inv ag 10µM (no result: GLP1R ag)
CC(C)[C@@H](C(=O)NC1CCN(Cc2ccccc2)CC1)N1C(=O)N2CCc3c([nH]c4ccccc34)[C@@]2(C)C1=O	GLP1R inv ag inconclusive
O=C1C(Cc2ccccc2)C(c2ccccc2)N1c1ccccc1 (stereo not given)	GLP1R inv ag inconclusive
CCO[C@H]1OC(C(=O)Nc2ccccc2)=C[C@@H](c2ccc(Br)cc2)[C@@H]1CCCO	GLP1R inv ag inconclusive
CCc1nc2ccc(C(=O)NCCCn3ccnc3)cn2c1N(C)Cc1ccc(N(C)C)cc1	none
CCN(CCCNC(=O)c1ccc(Sc2ccc(Cl)cc2)c(NC(C)=O)c1)c1ccccc1	GLP1R inv ag 10µM (no result: GLP1R ag)
C[C@H](CO)N1C[C@H](C)[C@@H](CN(C)C(=O)NC2CCCCC2)Oc2c(NC(=O)Nc3ccccc3)cccc2C1=O	none
CCOP(=O)(OCC)C(NC(=O)Nc1cccc(Cl)c1)C(N)=O (stereo not given)	none
CN1CCN(c2ccc(NC(=O)c3ccc(-c4ccc(Cl)cc4)o3)cc2)CC1	GLP1R inv ag 4µM, GLP1R cytotox inconclusive
CCOC(=O)c1cnc2ccc(OCC)cc2c1N1CCN(c2ccccc2F)CC1	GLP1R inv ag inconclusive (no result: GLP1R ag)
COc1ccc(-c2nc3ccccc3o2)cc1NC(=O)COc1ccc(C(C)(C)C)cc1	none (no result: GLP1R ag)
CNC(=O)c1cnc2sc(N3CCC(C)CC3)nn2c1=O	none (no result: GLP1R ag)
CC(Oc1cccc(Br)c1)C(=O)NNC(=O)c1ccccn1 (stereo not given)	GLP1R inv ag 11.2µM, GLP1R cytotox inconclusive
O=C(NCC(=O)N1CCN(Cc2c(F)cccc2Cl)CC1)c1cccc(Cl)c1	GLP1R inv ag inconclusive
N#Cc1ccsc1NC(=O)C1CC(=O)N(Cc2ccccc2)C1 (stereo not given)	none
COCCn1c(SCC(=O)Nc2cccc(NC(C)=O)c2)nc2c([nH]c3ccccc32)c1=O	none
Cc1cccc(C)c1NC(=O)C(C1CC1)n1c(=O)c(-c2cc3ccccc3[nH]2)nc2ccccc21 (stereo not given)	GLP1R inv ag inconclusive (no result: GLP1R ag)
CC(=O)CSc1nnc2c3ccccc3nc(C(C)(C)C)n12	none
CC1CN(C(=O)CCC(=O)NCc2ccc(F)cc2)c2cc(Cl)ccc2O1 (stereo not given)	none (no result: GLP1R ag)
O=C(OCC(=O)N(CCc1ccccc1)Cc1ccccc1)c1cccc(O)c1	GLP1R inv ag inconclusive

Screening results: PubChem, National Center for Advancing Translational Sciences (NCATS)
